Results as given in PubChem BioAssay (NCATS).
Records with an inconclusive call do not appear. A call without a number means that no potency is given here. The source made the active and inactive calls. Calls follow the shape of the dose curve; as a rule, active = well fitted inhibition curve with a large enough effect; inconclusive = small, poorly fitted or top-dose-only effect; inactive = flat fitted curve, though single readings scatter.
Potency is read from the fitted curve at half-maximal effect.

What follows are compounds tested on JCK (assay: qHTS profiling for inhibitors of Plasmodium falciparum proliferation (AID 504749; also: nearly all actives have a fitted effect of over 60% in size)). Details: P. falciparum in erythrocytes, SYBR Green DNA, 72 h; series mostly up to 28.7 µM.
Method in brief: (§1)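 Three-day growth assay of blood-stage parasites in erythrocytes (0.3% parasitemia, 2.5% hematocrit) at 37 C, 5% CO2, quantified by SYBR Green DNA staining after overnight detergent lysis.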
For `C[C@](N)(Cc1ccc(O)cc1)C(=O)O`, the Potency was “inactive”.
In the case of `NC(=O)N/N=C/c1ccc([N+](=O)[O-])o1`, the Potency is reported as “inactive”.
With `CCCn1cnc2c1c(=O)n(CCCCC(C)=O)c(=O)n2C` the Potency was “inactive”.
For `CCN(CC)CCSC(=O)C(c1ccccc1)c1ccccc1`, the Potency was “inactive”.
For `CNCCCC1c2ccccc2C=Cc2ccccc21`, the Potency was “inactive”.
With `CC1=C(CC(=O)O)c2cc(F)ccc2/C1=C\c1ccc(S(C)=O)cc1` (stereo not given) the Potency was “inactive”.
With `CC(CN1c2ccccc2Sc2ccccc21)N(C)C` (stereo not given) the Potency was “inactive”.
With `COCCOC(=O)C1=C(C)NC(C)=C(C(=O)OC/C=C/c2ccccc2)C1c1cccc([N+](=O)[O-])c1` (stereo not given) the Potency was “inactive”.
In the case of `CSc1ccc2c(c1)C(N1CCN(C)CC1)Cc1ccccc1S2` (stereo not given), the Potency is reported as “inactive”.
With `C=Cc1c(C)c2cc3[nH]c(cc4nc(cc5nc(cc1[nH]2)C(C)=C5CCC(=O)O)C(CCC(=O)O)=C4C)c(C)c3C=C` the Potency was “inactive”.
In the case of `CN(C)CCN(Cc1ccccc1)c1ccccn1`, the Potency is reported as “inactive”.
In the case of `OCc1cc(C(O)CNCCCCCCOCCCCc2ccccc2)ccc1O` (stereo not given), the Potency is reported as “inactive”.
For `O=C(O)CN1C(=O)c2cccc3cccc(c23)C1=O`, the Potency was “inactive”.
With `COC(=O)C1=C(C)NC(C)=C(C(=O)OC)C1c1ccccc1[N+](=O)[O-]` the Potency was “inactive”.
In the case of `CC1=C(/C=C/C(C)=C/C=C/C(C)=C/C(=O)O)C(C)(C)CCC1`, the Potency is reported as “inactive”.
In the case of `CC(=O)Oc1ccc(C2(c3ccc(OC(C)=O)cc3)C(=O)Nc3ccccc32)cc1`, the Potency is reported as “inactive”.
`CN1CCCCC1CCN1c2ccccc2Sc2ccc(S(C)=O)cc21` (stereo not given) was tested, and the Potency was “inactive”.
With `CN1CCN(C2Cc3ccccc3Sc3ccc(Cl)cc32)CC1` (stereo not given) the Potency was “inactive”.
With `O=C1NC(=O)[C@@]2(CCOc3ccc(F)cc32)N1` the Potency was “inactive”.

The compounds below were run on N140 in the same assay as above. Details: P. falciparum in erythrocytes, SYBR Green DNA, 72 h; series mostly up to 28.7 µM.
Method in brief: as §1
`C[C@](N)(Cc1ccc(O)cc1)C(=O)O` was tested, and the Potency was “inactive”.
In the case of `OCCN1CCN(CCCN2c3ccccc3Sc3ccc(Cl)cc32)CC1`, the Potency is reported as 3.55 µM (active).
`CC(=O)c1ccc2c(c1)N(CCCN(C)C)c1ccccc1S2` was tested, and the Potency was “inactive”.
`NC(=O)N/N=C/c1ccc([N+](=O)[O-])o1` was tested, and the Potency was 11.2 µM (active).
In the case of `CCCn1cnc2c1c(=O)n(CCCCC(C)=O)c(=O)n2C`, the Potency is reported as “inactive”.
With `CCN(CC)CCSC(=O)C(c1ccccc1)c1ccccc1` the Potency was “inactive”.
With `CCN(CC)CCNC(=O)c1c(C)[nH]c(/C=C2\C(=O)Nc3ccc(F)cc32)c1C` the Potency was 8.91 µM (active).
In the case of `CNCCCC1c2ccccc2C=Cc2ccccc21`, the Potency is reported as “inactive”.
`CC1=C(CC(=O)O)c2cc(F)ccc2/C1=C\c1ccc(S(C)=O)cc1` (stereo not given) was tested, and the Potency was “inactive”.
For `CC(CN1c2ccccc2Sc2ccccc21)N(C)C` (stereo not given), the Potency was 4.47 µM (active).
In the case of `COCCOC(=O)C1=C(C)NC(C)=C(C(=O)OC/C=C/c2ccccc2)C1c1cccc([N+](=O)[O-])c1` (stereo not given), the Potency is reported as 8.91 µM (active).
In the case of `C=Cc1c(C)c2cc3[nH]c(cc4nc(cc5nc(cc1[nH]2)C(C)=C5CCC(=O)O)C(CCC(=O)O)=C4C)c(C)c3C=C`, the Potency is reported as “inactive”.
`OCc1cc(C(O)CNCCCCCCOCCCCc2ccccc2)ccc1O` (stereo not given) was tested, and the Potency was “inactive”.
`O=C(O)CN1C(=O)c2cccc3cccc(c23)C1=O` was tested, and the Potency was “inactive”.
`COC(=O)C1=C(C)NC(C)=C(C(=O)OC)C1c1ccccc1[N+](=O)[O-]` was tested, and the Potency was “inactive”.
`CC1=C(/C=C/C(C)=C/C=C/C(C)=C/C(=O)O)C(C)(C)CCC1` was tested, and the Potency was “inactive”.
For `CCCCN(CCCC)CC(O)c1cc(Cl)cc2c1-c1ccc(Cl)cc1/C2=C/c1ccc(Cl)cc1` (stereo not given), the Potency was 0.0045 µM (active).
With `CC(=O)Oc1ccc(C2(c3ccc(OC(C)=O)cc3)C(=O)Nc3ccccc32)cc1` the Potency was “inactive”.
For `CN1CCN(C2Cc3ccccc3Sc3ccc(Cl)cc32)CC1` (stereo not given), the Potency was “inactive”.
For `Cc1c(O)cccc1C(=O)N[C@@H](CSc1ccccc1)[C@H](O)CN1C[C@H]2CCCC[C@H]2C[C@H]1C(=O)NC(C)(C)C`, the Potency was 7.94 µM (active).
For `O=C1NC(=O)[C@@]2(CCOc3ccc(F)cc32)N1`, the Potency was “inactive”.
